Consider 22 molecules from PubChem BioAssay (NCATS).

Assay [1] can be described thus: Cellular Toxicity (caspase-3) Hek293 (AID 664).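 Note: cells exposed to compound for 16 h at 37 °C before readout.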 In short, it runs like this: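 HEK293 cells in complete medium treated 16 h at 37 °C, then Caspase-Glo 3/7 luminescence read after 20 min at room temperature. Normalized to DMSO and 100 uM tamoxifen; AC50 from Hill fit of concentration-response.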
The target of assay [2] is Cytochrome P450 3A4 (Homo sapiens) (UniProt P08684). The experiment in a line: qHTS Assay for Activators of Cytochrome P450 3A4 (AID 885). Note: nearly all actives have a fitted effect of over 65% in size. In a few lines:
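20nM CYP3A4 + 25uM Luciferin-PPXE (=KM), 200mM KPO4; cpd 10 min RT; NADPH regen, 60 min RT; stop w/ detection buffer, 20 min; luminescence. Normalized to 57 uM ketoconazole.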
In general terms: qHTS replaces the single test concentration by a dilution series.

Assay [3] can be described thus: Cell Viability - LYMP2-001 (AID 921). Note: nearly all actives have a fitted effect of over 70% in size. Note: potency is the fitted concentration of half-maximal effect. In short, it runs like this:
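Human lymphoblastoid LYMP2-001 cells, 2500 per well, in complete medium, treated 24 h at 37 C. Viability from cellular ATP by CellTiter-Glo luminescence; AC50 from Hill-equation fits of qHTS concentration-response.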

The target in assay [4] is Guanine nucleotide-binding protein G(i) subunit alpha-1 (Homo sapiens) (UniProt P63096). The experiment in a line: qHTS Assay for Inhibitors of RGS12 GoLoco Motif Activity (Green Fluorophore) (AID 879).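 Note: 0% = labeled peptide with Gαi1 and full inhibition = labeled peptide alone without protein; negative values mean loss of peptide binding seen as reduced polarization.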 In a few lines: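 Fluorescence polarization assay: 50 nM Gαi1 with 10 nM FITC-labeled RGS12 GoLoco peptide in 10 mM Tris pH 7.5, 150 mM NaCl, 0.1 mM GDP, 0.05% NP40, 10 min at room temperature with compound.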
Sequence of Guanine nucleotide-binding protein G(i) subunit alpha-1 (Homo sapiens) (P63096 whole entry, looked up): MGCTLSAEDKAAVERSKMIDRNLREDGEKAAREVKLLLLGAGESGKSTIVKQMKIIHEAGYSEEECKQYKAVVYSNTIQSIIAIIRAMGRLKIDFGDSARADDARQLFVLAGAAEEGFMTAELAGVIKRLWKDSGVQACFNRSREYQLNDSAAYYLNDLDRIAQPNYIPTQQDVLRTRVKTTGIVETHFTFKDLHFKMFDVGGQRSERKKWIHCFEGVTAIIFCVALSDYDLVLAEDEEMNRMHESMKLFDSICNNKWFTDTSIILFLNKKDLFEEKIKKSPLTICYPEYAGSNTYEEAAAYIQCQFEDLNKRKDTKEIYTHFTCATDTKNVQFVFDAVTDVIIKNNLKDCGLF

Assay [5] can be described thus: Confirmation and Secondary Assay for Modulators of Hemoglobin Beta Chain Splicing at IVS2 654 locus (AID 910).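 Note: HeLa cells stably carrying EGFP split by mutant beta-globin IVS2-654 intron; per-well total GFP intensity by laser scanning cytometry after 2-day treatment; % of control where 0% means no effect.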 In short, it runs like this:
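Readout: per-well total peak green fluorescence (488 nm ex, 500–520 nm em) from objects 5–250 µm, reflecting correct splicing of an EGFP-654 reporter. Compounds were applied for 2 days at 37 °C to overnight-plated HeLa EGFP-654 cells; controls were DMSO and 500 nM IVS2-654 PNA.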

Assay [6] is described as follows: qHTS Assay for Identification of Small Molecule Agonists for Thrombopoietin (TPO) Signaling Pathway (AID 917). Note: % is set by controls: 0 for no effect and ±100 for the full control effect. In a few lines: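 Murine Ba/F3 cells expressing human TPO receptor and GPIIb-promoter luciferase, IL-3-starved overnight, given compound plus TPO at 26 pM (EC50). After 24 h at 37 C, 5% CO2, luminescence read.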
The nature of assay [7]: Confirmation and Secondary Assay for Modulators of Hemoglobin Beta Chain Splicing at IVS2 705 locus (AID 930).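 Note: HeLa cells stably expressing the EGFP-705 splicing reporter; GFP fluorescence per well restored by corrected splicing of the IVS2-705 intron in EGFP; series mostly up to about 46 µM; % of control where 0% means no effect.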 In short, it runs like this:
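Fluorescence gain (488 nm laser, 500-520 nm PMT) reflects restored correct splicing of a mutant IVS2-705 intron inside EGFP in stably transfected HeLa cells after 2-day compound treatment.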

Assay [8] concerns the target Muscarinic acetylcholine receptor M1 (Rattus norvegicus) (UniProt P08482). As to the kind of experiment: qHTS Assay for Antagonists of Acetylcholine Muscarinic M1 Receptor: Kinetic Measurement of Intracellular Calcium Response (AID 943). Note: series mostly up to about 35 µM; nearly all actives have a fitted effect of over 75% in size. In a few lines:
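CHO cells expressing rat M1 receptor, Fluo-4 loaded, preincubated 10 min with compound, then stimulated with EC80 carbachol (100 nM final). Kinetic calcium fluorescence over 4 min; response taken as peak over basal signal.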

Assay [9] shares this target. As to the kind of experiment: qHTS Assay for Antagonists of Acetylcholine Muscarinic M1 Receptor: Measurement of IP-One Response (AID 944). Note: nearly all actives have a fitted effect of over 75% in size. Note: potency is the fitted concentration of half-maximal effect. In a few lines: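 CHO cells stably expressing rat M1, pretreated 10 min with compound, then stimulated 30 min with carbachol at EC80 (200 nM) in LiCl-containing buffer pH 7.4; IP1 accumulation read by HTRF competition (665/620 nm).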

Assay [10] deals with Pyruvate kinase (Leishmania mexicana) (UniProt Q27686). The experiment in a line: qHTS Validation Assay for Inhibitors of Leishmania Mexicana Pyruvate Kinase (AID 945).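 Note: 0% = DMSO only neutral control wells.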 In a few lines: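 Compounds are tested as eight-point concentration series. Reactions contain 0.2 nM LmPYK E451W, 0.5 mM PEP, 0.1 mM ADP, 7 mM MgCl2 and 50 mM KCl at pH 7.2, run 1 h at room temperature, then read by PKLight luminescence.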
Sequence of Pyruvate kinase (Leishmania mexicana) (Q27686 2-499 E452W): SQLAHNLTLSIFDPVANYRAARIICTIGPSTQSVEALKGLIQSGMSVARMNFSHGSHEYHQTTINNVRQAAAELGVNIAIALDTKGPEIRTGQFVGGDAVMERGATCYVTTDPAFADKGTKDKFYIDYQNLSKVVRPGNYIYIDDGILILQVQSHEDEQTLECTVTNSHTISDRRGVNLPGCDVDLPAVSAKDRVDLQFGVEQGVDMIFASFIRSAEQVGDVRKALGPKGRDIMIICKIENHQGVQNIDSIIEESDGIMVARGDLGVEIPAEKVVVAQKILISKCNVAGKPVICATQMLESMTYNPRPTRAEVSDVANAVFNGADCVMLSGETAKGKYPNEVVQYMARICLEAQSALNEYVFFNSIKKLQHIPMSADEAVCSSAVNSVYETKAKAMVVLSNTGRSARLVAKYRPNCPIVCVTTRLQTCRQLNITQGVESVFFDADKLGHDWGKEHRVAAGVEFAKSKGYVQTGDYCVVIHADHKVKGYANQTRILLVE

Assay [11] is described as follows: qHTS Assay for Identification of Small Molecule Antagonists for NFkB Signaling Pathway (AID 895; active = well fitted inhibition curve with a large enough effect in the signal ratio, with a control signal flat, not every such curve was filed as active; the % refers to the signal ratio; note: potency is the fitted concentration of half-maximal effect). In short, it runs like this: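 Beta-lactamase reporter read-out (460 and 530 nm emission ratio, 405 nm excitation, 2 hrs substrate loading RT) after 5 hr stimulation with 10 pM TNF alpha in compound-treated NFkB-bla ME-180 cells in low-serum medium.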
Assay [12] is described as follows: Cellular Toxicity (caspase-3) NIH 3T3 (AID 666).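 Note: caspase signal read after 16 h compound exposure; 0% = DMSO basal and 100% = 100 µM tamoxifen stimulation.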 In a few lines: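 Mouse NIH 3T3 fibroblasts (1000/well) treated 16 h at 37 C; caspase-3/7 activity measured by Caspase-Glo 3/7 luminescence after 20 min. Normalized to DMSO and 100 uM tamoxifen; AC50 from Hill fits.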
The nature of assay [13]: Cellular Toxicity (caspase-3) Renal Proximal Tubule (AID 667).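 Note: cells exposed to compound for 16 hours at 37 °C before detection; 0% = DMSO basal and 100% = 10 µM staurosporine.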 In short, it runs like this:
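Freshly isolated primary rat kidney proximal tubule cells, 1000/well, treated 16 hr at 37 °C, then Caspase-Glo 3/7 luminescence after 1 hr. Normalized to DMSO and 10 uM staurosporine; AC50 from Hill fit.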

Assay [14] in a line: MultiTox-Fluor Cytotoxicity Assay - LYMP1-001 - Dead Cells (AID 946).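 Note: cells exposed to compound for 16 h.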 Note: potency is the fitted concentration of half-maximal effect. In short, it runs like this:
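AC50 from Hill fit of concentration-response; data normalized to DMSO (basal) and 15 uM tetraoctylammonium bromide (100%). LYMP1-001 lymphoblastoid cells, 2500/well, 16 hr compound at 37 C; dead-cell protease fluorescence, Ex/Em 485/520.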

Assay [15] deals with Cytochrome P450 3A4 (Homo sapiens) (UniProt P08684). As to the kind of experiment: qHTS Assay for Inhibitors and Substrates of Cytochrome P450 3A4 (AID 884). Note: series mostly up to about 57 µM; % is set by controls: 0 for no effect and ±100 for the full control effect; nearly all actives have a fitted effect of over 50% in size. In short, it runs like this: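 20 nM human CYP3A4 with 25 uM Luciferin-PPXE (at KM) in 200 mM KPO4, preincubated 10 min with compound; NADPH regeneration started a 60 min RT reaction. Luciferin detected by luminescence, normalized to 57 uM ketoconazole as full inhibition.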
Sequence of Cytochrome P450 3A4 (Homo sapiens) (P08684 whole entry, looked up): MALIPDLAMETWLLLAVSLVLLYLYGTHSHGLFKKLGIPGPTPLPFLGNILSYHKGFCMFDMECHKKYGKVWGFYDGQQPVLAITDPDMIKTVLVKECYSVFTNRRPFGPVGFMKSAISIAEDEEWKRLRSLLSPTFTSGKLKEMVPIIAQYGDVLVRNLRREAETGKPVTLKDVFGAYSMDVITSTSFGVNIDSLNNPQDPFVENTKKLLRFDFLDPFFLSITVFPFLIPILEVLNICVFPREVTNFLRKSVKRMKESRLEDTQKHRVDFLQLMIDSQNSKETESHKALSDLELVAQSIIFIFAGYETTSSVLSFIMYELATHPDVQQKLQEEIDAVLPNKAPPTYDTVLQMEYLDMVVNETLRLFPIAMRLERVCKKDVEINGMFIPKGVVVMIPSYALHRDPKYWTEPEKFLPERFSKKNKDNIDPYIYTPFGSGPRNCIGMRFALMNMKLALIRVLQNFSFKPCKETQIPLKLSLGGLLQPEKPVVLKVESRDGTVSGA

Assay [16] addresses Cytochrome P450 2D6 (Homo sapiens) (UniProt P10635). As to the kind of experiment: qHTS Assay for Inhibitors and Substrates of Cytochrome P450 2D6 (AID 891). Note: potency is the fitted concentration of half-maximal effect; nearly all actives have a fitted effect of over 60% in size. In short, it runs like this: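 Human CYP2D6 (5 nM) with 30 uM Luciferin-ME EGE (at Km) in 100 mM KPO4, compound preincubated 10 min, then NADPH regeneration system for 60 min at room temperature. Luciferin read by luminescence; normalized to 1.43 uM quinidine.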

Assay [17] concerns the target Cytochrome P450 2C19 (Homo sapiens) (UniProt P33261). The experiment in a line: qHTS Assay for Inhibitors and Substrates of Cytochrome P450 2C19 (AID 899). Note: % is set by controls: 0 for no effect and ±100 for the full control effect; nearly all actives have a fitted effect of over 60% in size. In short, it runs like this:
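Luminescence readout of luciferin formed from 10uM Luciferin-H EGE (KM level) by 5 nM CYP2C19 in 50mM KPO4. 60 min NADPH-driven reaction at 37C after 10 min compound preincubation; data scaled to 57uM ketoconazole inhibition.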

Assay [18] in a line: qHTS Assay for Identification of Small Molecule Agonists for Hypoxia Response Element Signaling Pathway (AID 914; active = well fitted activation curve with a large enough effect in the signal ratio, with a control signal flat, not every such curve was filed as active; the % refers to the signal ratio; note: % of control where 0% means no effect). To be noted: ME-180 (cervical carcinoma) HRE-bla reporter, beta-lactamase ratio, CoCl2, 17 h; stronger effect = higher value. In short, it runs like this: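 A beta-lactamase reporter under hypoxia response element control in ME-180 cells served as the system. Compound titrations plus EC50 CoCl2 ran 17 h at 37 degrees Celsius; AC50 values were fitted from %Activity.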

The target in assay [19] is Cytochrome P450 2C9 (Homo sapiens) (UniProt P11712). The experiment in a line: qHTS Assay for Inhibitors and Substrates of Cytochrome P450 2C9 (AID 883). Note: % is set by controls: 0 for no effect and ±100 for the full control effect; nearly all actives have a fitted effect of over 60% in size. In a few lines: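 Luminescent read-out of deoxyluciferin hydroxylation, normalized to 57uM sulphaphenazole (AC100). Reaction: 10nM enzyme, 100uM Luciferin-H (equal to KM), 25mM KPO4, 10 min compound preincubation, then 60 min with NADPH regeneration, both at 37C.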
Sequence of Cytochrome P450 2C9 (Homo sapiens) (P11712 whole entry, looked up): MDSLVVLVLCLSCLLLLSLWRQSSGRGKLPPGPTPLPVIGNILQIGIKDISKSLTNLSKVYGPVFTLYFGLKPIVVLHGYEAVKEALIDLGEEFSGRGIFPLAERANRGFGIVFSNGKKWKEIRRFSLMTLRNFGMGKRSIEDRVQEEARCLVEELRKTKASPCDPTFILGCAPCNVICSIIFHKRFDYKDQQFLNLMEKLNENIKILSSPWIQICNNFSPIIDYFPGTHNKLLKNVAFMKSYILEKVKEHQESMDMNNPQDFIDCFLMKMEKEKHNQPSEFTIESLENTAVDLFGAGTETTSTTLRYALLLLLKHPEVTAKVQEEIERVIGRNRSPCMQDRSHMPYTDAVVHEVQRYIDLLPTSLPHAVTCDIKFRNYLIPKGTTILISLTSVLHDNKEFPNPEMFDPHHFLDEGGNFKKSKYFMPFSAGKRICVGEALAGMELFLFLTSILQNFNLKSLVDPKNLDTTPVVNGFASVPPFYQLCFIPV

The nature of assay [20]: qHTS Assay for Identification of Small Molecule Antagonists for Thrombopoietin (TPO) Signaling Pathway (AID 918). Note: potency is the fitted concentration of half-maximal effect; nearly all actives have a fitted effect of over 60% in size. To be noted: TPO-dependent cell signaling reporter, antagonist mode. In a few lines: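 Murine Ba/F3 cells expressing human TPO receptor and a Glycoprotein IIb promoter-luciferase reporter, IL-3-starved overnight, treated with compound plus TPO at EC50 (26 pM final). After 24 h at 37 C, luminescence read to detect inhibitors.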

A number with no mark means an inactive call. Results filed as inconclusive are left out. Active and inactive are the calls of the source. Unless noted, calls come from the whole dose curve; as a rule, active = well fitted curve in the direction sought with a large enough effect; inconclusive = small, poorly fitted or top-dose-only effect, or another doubt; inactive = no such curve, though single readings can be large; an effect the other way counts as inactive or inconclusive.

Sequence of Muscarinic acetylcholine receptor M1 (Rattus norvegicus) (P08482 whole entry, looked up): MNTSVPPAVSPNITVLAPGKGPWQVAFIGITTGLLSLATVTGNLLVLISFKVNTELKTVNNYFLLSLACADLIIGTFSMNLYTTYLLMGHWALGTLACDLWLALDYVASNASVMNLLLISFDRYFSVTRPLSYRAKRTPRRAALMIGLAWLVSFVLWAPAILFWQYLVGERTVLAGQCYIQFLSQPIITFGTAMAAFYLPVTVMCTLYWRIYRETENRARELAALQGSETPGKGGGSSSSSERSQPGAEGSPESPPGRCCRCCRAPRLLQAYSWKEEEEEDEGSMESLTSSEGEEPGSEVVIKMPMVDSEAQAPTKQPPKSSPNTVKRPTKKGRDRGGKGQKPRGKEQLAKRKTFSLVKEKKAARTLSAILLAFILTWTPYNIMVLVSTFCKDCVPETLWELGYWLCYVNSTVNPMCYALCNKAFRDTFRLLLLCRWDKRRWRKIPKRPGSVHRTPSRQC
Sequence of Cytochrome P450 2D6 (Homo sapiens) (P10635 whole entry, looked up): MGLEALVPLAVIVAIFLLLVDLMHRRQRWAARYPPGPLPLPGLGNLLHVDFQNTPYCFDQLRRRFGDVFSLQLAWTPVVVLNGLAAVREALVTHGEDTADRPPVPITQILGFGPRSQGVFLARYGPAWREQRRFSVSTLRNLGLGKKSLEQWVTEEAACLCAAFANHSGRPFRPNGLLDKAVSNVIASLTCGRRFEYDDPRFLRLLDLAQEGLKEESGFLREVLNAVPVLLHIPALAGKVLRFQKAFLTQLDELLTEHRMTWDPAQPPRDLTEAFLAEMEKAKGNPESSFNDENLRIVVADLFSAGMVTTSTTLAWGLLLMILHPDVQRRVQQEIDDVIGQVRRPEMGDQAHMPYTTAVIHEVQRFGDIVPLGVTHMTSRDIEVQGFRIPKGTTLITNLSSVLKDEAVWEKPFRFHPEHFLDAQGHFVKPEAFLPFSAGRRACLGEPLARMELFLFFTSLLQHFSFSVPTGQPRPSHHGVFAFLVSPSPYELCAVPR
Sequence of Cytochrome P450 2C19 (Homo sapiens) (P33261 whole entry, looked up): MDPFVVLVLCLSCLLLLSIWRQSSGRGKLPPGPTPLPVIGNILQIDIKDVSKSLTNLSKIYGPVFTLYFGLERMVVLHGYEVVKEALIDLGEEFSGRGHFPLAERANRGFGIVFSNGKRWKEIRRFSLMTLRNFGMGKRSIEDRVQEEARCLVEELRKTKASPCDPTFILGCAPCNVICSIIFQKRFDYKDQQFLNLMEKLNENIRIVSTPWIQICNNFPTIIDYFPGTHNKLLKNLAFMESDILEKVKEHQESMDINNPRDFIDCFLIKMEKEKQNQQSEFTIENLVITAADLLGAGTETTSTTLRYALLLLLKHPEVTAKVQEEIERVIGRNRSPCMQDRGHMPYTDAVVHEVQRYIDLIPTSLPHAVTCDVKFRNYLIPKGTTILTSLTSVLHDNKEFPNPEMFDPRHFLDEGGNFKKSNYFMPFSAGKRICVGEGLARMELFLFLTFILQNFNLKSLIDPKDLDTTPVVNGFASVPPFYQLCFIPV

For the molecule `N[C@@H](Cc1ccc(N(CCCl)CCCl)cc1)C(=O)O`, the outcome in [1] and in assay [2] was inactive. In assay [3], the Potency is 39.8 µM (active).
On to `NN=C(N)N`, for which the outcome in assay [4], in assay [2], in assay [5], in assay [6], in assay [7] and in assay [10] was inactive. Further, the Potency entry in assay [8] and in assay [9] was “inactive” in each case.
Consider `O=c1[nH]c2ccccc2n1CCCN1CCC(n2c(=O)[nH]c3cc(Cl)ccc32)CC1`, for which the call in assay [4], in assay [5], in assay [6], in [7] and in assay [10] was inactive. In assay [9], the Potency is 14.1 µM (active).
As for `Cc1ccc(S(=O)(=O)N[C@@H](CCCCN)C(=O)CCl)cc1`, the call in assay [4], in [6] and in assay [10] was inactive. Besides, the Potency in [11] is 11.2 µM (active). Moreover, the Potency entry in assay [8] is “inactive”.
For the molecule `CC(=O)[C@H]1CC[C@H]2[C@@H]3CC[C@H]4C[C@H](O)CC[C@]4(C)[C@H]3C(=O)C[C@]12C`, the molecule was classed as inactive in assay [4], in assay [6] and in [10].
As for `CCOP(=S)(OCC)Oc1cc(C)nc(C(C)C)n1`, the outcome in assay [1], in assay [12] and in assay [13] was inactive. Further, the Potency entry in assay [3] and in assay [14] was “inactive” in each case.
In the case of `Nc1ccncc1`, the result in assay [4], in assay [5], in assay [6], in assay [7] and in [10] was inactive. Further, the Potency entry in assay [8] and in assay [9] was “inactive” in each case.
For the molecule `Oc1cccc2cccnc12`, the result in [1], in [12], in [13], in assay [5] and in [7] was inactive. Also, the Potency entry in assay [15] is “inactive”. Moreover, the Potency in assay [3] is 6.31 µM (active); in [14], 39.8 µM (active).
Consider `c1ccc2c(c1)Nc1ccccc1S2`, for which the molecule was called inactive in assay [1], in assay [12] and in assay [13]. Besides, the Potency entry in assay [3] and in assay [14] was “inactive” throughout.
Consider `CCn1cc(C(=O)O)c(=O)c2ccc(C)nc21`, for which the call in assay [4], in assay [6] and in assay [10] was inactive. For the same molecule, the Potency result in [8] and in assay [9] was “inactive” in each case.
As to `Cc1cccc(C)c1NC1=NCCCS1`, the molecule was called inactive in assay [4], in [5], in assay [6], in assay [7] and in [10].
As for `Clc1cccc(N2CCNCC2)c1`, the result in assay [4], in [2], in assay [6] and in assay [10] was inactive. For the same molecule, in assay [16], the Potency is 3.98 µM (active).
With `Clc1ccc(COC(Cn2ccnc2)c2ccc(Cl)cc2Cl)cc1` (stereo not given), the call in [12], in [13], in assay [2], in assay [5] and in assay [7] was inactive.
For `CCCN1CCC[C@@H]2Cc3nc(N)ncc3C[C@H]21`, the result in assay [4], in assay [6] and in assay [10] was inactive. In addition, the Potency entry in [11] and in assay [9] was “inactive” each time.
Regarding `CNCC(O)c1ccc(O)cc1` (stereo not given), the call in assay [1], in [12], in [13], in [4] and in assay [10] was inactive. Besides, the Potency result in [15], in assay [3], in [9] and in [14] was “inactive” each time.
As for `Cc1ncc(CNC(=O)N(CCCl)N=O)c(N)n1`, the molecule was called inactive in assay [4], in [5], in assay [6], in assay [7] and in assay [10]. In addition, the Potency result in [9] was “inactive”.
On to `Oc1ccccc1-c1ccccc1`, for which the outcome in assay [1], in assay [12] and in assay [13] was inactive. In addition, the Potency entry in assay [15], in [3] and in assay [14] was “inactive” in each case.
In the case of `Oc1ccc(Cl)cc1Cc1ccccc1`, the outcome in [1], in [12] and in [13] was inactive. The Potency entry in [3] and in assay [14] was “inactive” each time.
Turning to `CCCN1CCC[C@@H]2Cc3[nH]ncc3C[C@H]21`, the outcome in assay [4], in assay [6] and in assay [10] was inactive. Further, the Potency entry in assay [15], in assay [11], in [8] and in [9] was “inactive” in each case.
As for `COc1ccccc1N1CCNCC1`, the result in assay [4], in [5], in assay [6], in [7] and in assay [10] was inactive. Moreover, the Potency result in assay [15], in [17], in assay [8] and in assay [9] was “inactive” in each case.
For the molecule `c1ccc(C2CC2)c(OCC2=NCCN2)c1`, the result in assay [4] and in assay [10] was inactive. Also, the Potency in assay [16] is 5.01 µM (active); in assay [9], 10 µM (active). Also, the Potency result in assay [17] is “inactive”. Besides, in assay [18], the activation is 8.99%.
As to `O=c1[nH]c2ccccc2n1C1CCN(CCCC(c2ccc(F)cc2)c2ccc(F)cc2)CC1`, the outcome in assay [4], in assay [5], in assay [7] and in [10] was inactive. The Potency entry in assay [19] and in assay [15] was “inactive” in each case. Moreover, the Potency in assay [20] is 10 µM (active).
